Experimental data as given in PubChem BioAssay (NCATS).
Values joined by “and” are separate entries in the source; they are usually repeats but may differ in a detail not shown here. Equal values may be shown once. Inconclusive results are not listed. Active and inactive are the calls of the source. Unless noted, calls follow the shape of the full dose curve.

Key:
[1] = qHTS Assay for Lipid Storage Modulators (AID 1519); details: Drosophila S3 cells, BODIPY lipid droplet/cell ratio, laser cytometry, cells loaded with oleic acid; as to activity change, negative = inhibition: % is scaled to controls: 0 for no effect and ±100 for the full control effect
Procedure, shortened: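 Cells seeded at 5,000 per well were treated with compounds over a concentration series and loaded with oleic acid (400 uM, as added). Lipid droplet fluorescence (488 nm excitation, 500-530 nm channel) was read by laser-scanning cytometry and normalized to 20 uM Triacsin C.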

[2] = Validation of Assay for Modulators of Lamin A Splicing (AID 1459; active = well fitted curve in the direction sought with a large enough effect in the signal ratio; the % refers to the signal ratio;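 also: cells exposed to compound for two days before reading; 0% is about no effect; ratio rise marks activators and ratio drop marks inhibitors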); details: Lamin A splicing dual RFP/GFP fluorescence reporter; series mostly up to 9.22 µM
Procedure, shortened: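 S3 HeLa stably expressing lamin A-EGFP splicing minigene and DsRed2, 600 cells/well in Opti-MEM with 2% FBS, treated 48 h at 37C; laser-scanning cytometry gives GFP/RFP total intensity ratio; ancitabine positive control, 0.5% DMSO vehicle.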

[3] = target: DNA repair nuclease/redox regulator APEX1 (Homo sapiens) (UniProt P27695); assay: qHTS Validation Assay for Inhibitors of the Human Apurinic/apyrimidinic Endonuclease 1 (APE1) (AID 1705; active = well fitted inhibition curve with a large enough effect;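 also: TAMRA fluorescence gain over two minutes as APE1 cuts a quenched THF abasic duplex; % is scaled to controls: 0 for no effect and ±100 for the full control effect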); details: purified APE1 endonuclease activity, fluorescence, titration; series mostly up to 57.1 µM
Sequence of DNA repair nuclease/redox regulator APEX1 (Homo sapiens) (P27695 whole entry, looked up): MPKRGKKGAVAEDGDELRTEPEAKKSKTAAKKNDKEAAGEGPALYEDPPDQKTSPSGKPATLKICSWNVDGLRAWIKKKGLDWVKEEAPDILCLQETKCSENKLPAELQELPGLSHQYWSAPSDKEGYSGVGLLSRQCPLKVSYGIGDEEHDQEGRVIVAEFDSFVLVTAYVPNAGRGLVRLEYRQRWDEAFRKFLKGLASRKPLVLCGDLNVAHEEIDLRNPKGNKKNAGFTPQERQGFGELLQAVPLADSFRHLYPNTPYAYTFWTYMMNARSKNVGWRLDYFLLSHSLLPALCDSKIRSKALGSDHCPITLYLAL
Procedure, shortened: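 Fluorogenic double-stranded THF abasic-site substrate (5'-TAMRA/3'-BHQ-2), 50 nM final. Enzyme preincubated with compound 15 min at room temperature, then substrate added. Kinetic fluorescence (ex 525/em 598 nm) read three times at 60 s intervals; activity taken as third-minus-first read difference.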

[4] = measured here: cell count channel max response
[5] = measured here: lipid channel max response

Question: What does the source list for `CC1(C)S[C@@H]2[C@H](NC(=O)C3(N)CCCCC3)C(=O)N2[C@H]1C(=O)O`?
Answer: activity change, negative = inhibition ([1]; at 25.7 µM (top of the series)): -0.399% (inactive); max response [1, 4]: 10.5%; max response [1, 5]: 9.76%

Question: For `CNC(=O)c1c(I)c(C(=O)NCC(=O)Nc2c(I)c(C(=O)O)c(I)c(C(=O)NCCO)c2I)c(I)c(N(C)C(C)=O)c1I`, which activity change, negative = inhibition ([1]; at 25.7 µM (top of the series)) is on record?
Answer: The activity change, negative = inhibition was -2.02% (inactive).

Question: What about the max response [1, 4] of the same compound?
Answer: The max response was -4.35%.

Question: What about the max response [1, 5] of the same compound?
Answer: The max response was -10.2%.

Question: For `CCCc1nc(C(C)(C)O)c(C(=O)OCc2oc(=O)oc2C)n1Cc1ccc(-c2ccccc2-c2nn[nH]n2)cc1`, which activity change, negative = inhibition ([1]; at 57.5 µM (top of the series)) is on record?
Answer: The activity change, negative = inhibition was 8.57% (inactive).

Question: What about the max response [1, 4] of the same compound?
Answer: The max response was 19.2%.

Question: What about the max response [1, 5] of the same compound?
Answer: The max response was 29.3%.

Question: What does the source list for `CN1C(=O)OC(C)(C)C1=O`?
Answer: activity change, negative = inhibition ([1]; at 25.7 µM (top of the series)): 0.553% (inactive); max response [1, 4]: 9.38%; max response [1, 5]: 10.6%

Question: With `CC(C)c1nc(N(C)S(C)(=O)=O)nc(-c2ccc(F)cc2)c1/C=C/C(O)CC(O)CC(=O)O` (centres undefined) as the compound, how does the activity change, negative = inhibition ([1]; at 57.5 µM (top of the series)) read?
Answer: The activity change, negative = inhibition was 2.85% (inactive).

Question: And the max response [1, 4]?
Answer: Its max response is 4.28%.

Question: What about the max response [1, 5] of the same compound?
Answer: The max response was 9.26%.

Question: Which activity change, negative = inhibition ([1]; at 57.5 µM (top of the series)) does the source give for `N#Cc1ccc2c(c1)N(CCCN1CCC(O)CC1)c1ccccc1S2` here?
Answer: Its activity change, negative = inhibition is 6.36% (inactive).

Question: What about the max response [1, 4] of the same compound?
Answer: Its max response is 2.04%.

Question: And the max response [1, 5]?
Answer: Its max response is 8.33%.

Question: Which activity change, negative = inhibition ([1]; at 57.5 µM (top of the series)) does the source give for `CC1CCCC(C)N1NC(=O)c1ccc(Cl)c(S(N)(=O)=O)c1` (centres undefined) here?
Answer: The activity change, negative = inhibition was 2.67% (inactive).

Question: And the max response [1, 4]?
Answer: Its max response is 17.3%.

Question: What about the max response [1, 5] of the same compound?
Answer: Its max response is 23.6%.

Question: What does the source list for `O=C(NCCNCC(O)COc1ccc(O)cc1)N1CCOCC1` (centres undefined)?
Answer: outcome [2]: inactive; activity change, negative = inhibition ([1]; at 57.5 µM (top of the series)): -2.06% (inactive); max response [1, 4]: -28.3%; max response [1, 5]: -30.3%; outcome [3]: inactive

Question: What does the source list for `CC(=O)Oc1cccc2c1C(=O)c1c(OC(C)=O)cc(C(=O)O)cc1C2=O`?
Answer: activity change, negative = inhibition ([1]; at 57.5 µM (top of the series)): 13.8% (inactive); max response [1, 4]: 25.9%; max response [1, 5]: 41.9%

Question: For `COc1cc(S(C)=O)ccc1-c1nc2ncccc2[nH]1` (centres undefined), which activity change, negative = inhibition ([1]; at 25.7 µM (top of the series)) is on record?
Answer: The activity change, negative = inhibition was 0.171% (inactive).

Question: And the max response [1, 4]?
Answer: Its max response is -21.2%.

Question: And the max response [1, 5]?
Answer: Its max response is -18.4%.

Question: What does the source list for `CC[C@H]1OC(=O)[C@H](C)[C@@H](O[C@H]2C[C@@](C)(OC)[C@@H](O)[C@H](C)O2)C(C)[C@@H](O[C@@H]2O[C@H](C)C[C@H](N(C)C)[C@@H]2O)[C@](C)(OC)C[C@@H](C)C(=O)[C@H](C)[C@@H](O)[C@]1(C)O` (some centres undefined)?
Answer: activity change, negative = inhibition ([1]; at 57.5 µM (top of the series)): 7.44% (inactive); max response [1, 4]: 9.53%; max response [1, 5]: 18.8%

Question: Which activity change, negative = inhibition ([1]; at 25.7 µM (top of the series)) does the source give for `CC(=O)N=c1sc(S(N)(=O)=O)nn1C` here?
Answer: Its activity change, negative = inhibition is -5.24% (inactive).

Question: What about the activity change, negative = inhibition ([1]; at 57.5 µM (top of the series)) of the same compound?
Answer: Its activity change, negative = inhibition is -1.51% (inactive).

Question: What about the max response [1, 4] of the same compound?
Answer: The max response was -10.9% and 5.08%.

Question: What about the max response [1, 5] of the same compound?
Answer: Its max response is -12.6% and 4.84%.
